The text below walks through data of PubChem BioAssay (NCATS).

Experiment [1] concerns the target Lysosomal acid glucosylceramidase (Homo sapiens) (UniProt P04062). As to the kind of experiment: Glucocerebrosidase-p2 (AID 348; in the data active = potency below about 10 µM; note: potency is the fitted concentration of half-maximal effect). The conditions noted are these: purified GBA, blue fluorogenic substrate, 40 min. The method in brief:
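Compounds titrated from 0.6 nM upwards against 0.2 nM enzyme in pH 5.9 citric acid/KH2PO4, taurocholate, tween-20; blue fluorogenic substrate 80 uM, 40 min room temperature, stopped and read Ex 365/Em 440 for AC50.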

Experiment [2] is described as follows: AP1 Signaling Pathway (AID 357).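 Note: ME-180 reporter cells stimulated with EGF at its EC50 level; % is set by controls: 0 for no effect and ±100 for the full control effect.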 The conditions noted are these: ME-180 AP-1-bla reporter, EGF-induced, beta-lactamase ratio, 5 h; at 7.69 µM (top of the series) unless noted. The method in brief:
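Read-out was the 460nm/530nm emission ratio (excitation 405nm) after CCF4 loading for 2.5 hours at room temperature. Cells carried an AP-1-driven beta-lactamase reporter, were stimulated with EC50 EGF plus compound for 5 hours, and AC50 values came from titrations.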

Experiment [3] is described as follows: NFAT Signaling Pathway (AID 444).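 Note: carbachol stimulus at about its EC50 of 1 µM final; % is set by controls: 0 for no effect and ±100 for the full control effect.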 The conditions noted are these: Jurkat NFAT-bla M1, carbachol, beta-lactamase ratio, 5 h; at 7.69 µM (top of the series) unless noted. The method in brief:
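Jurkat cells with NFAT-driven β-lactamase reporter and co-expressed M1 receptor, stimulated with carbachol (final 1 uM, ~EC50), compound titration, 5 h at 37 °C. CCF4 loaded 1 h at RT; 460/530 nm ratio gave %activity and AC50.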

Experiment [4] can be described thus: Stat Signaling Pathway (AID 446).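 Note: ME-180 cervical cancer cells given 40 pM IL-6 alongside compound; SIE-controlled beta-lactamase reporter measured as 460/530 nm FRET emission ratio; % is set by controls: 0 for no effect and ±100 for the full control effect.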 The conditions noted are these: ME-180 (cervical carcinoma) SIE beta-lactamase reporter, IL-6 stimulated, 5 h; at 7.69 µM (top of the series) unless noted. The method in brief:
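ME-180 cells carrying a SIE-driven beta-lactamase reporter are stimulated with 40 pM IL-6 for 5 h at 37C in the presence of compound. The 460/530 nm FRET substrate ratio is read after 2.5 h at RT. Data are normalised to 300 pM IL-6 and to 125 nM JAK inhibitor controls.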

In experiment [5] the target is Glucocorticoid receptor (Homo sapiens) (UniProt P04150). As to the kind of experiment: GR-EFC Redistribution (AID 451; calls by dose curve; note: potency is the fitted concentration of half-maximal effect). The conditions noted are these: CHO-K1 GR-EFC translocation, beta-gal luminescence, 2 h. The method in brief:
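CHO-K1 cells expressing nuclear EA and GR-ED fragments of b-gal; compounds titrated up to 46 uM final, 2 h at 37 C. GR nuclear translocation read as complemented b-gal luminescence after 1 h RT detection.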

Experiment [6] has as its target Mitogen-activated protein kinase 10 (Mus musculus) (UniProt Q61831). As to the kind of experiment: JNK3 AlphaScreen Assay (AID 530).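 Note: kinase came from lysate of stimulated human HepG2 cells; signal reports phosphorylation of biotinylated GST-cJun 1-79 at Ser73 with 10 µM ATP; % is set by controls: 0 for no effect and ±100 for the full control effect.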 To be noted: JNK3 lysate, c-Jun phosphorylation; series mostly up to 57.1 µM. The method in brief: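 Pre-activated (IL-1β/TNFα) JNK3 in HepG2 lysates phosphorylates biotin-GST-cJun(1-79), 10 uM ATP; anti-phospho-cJun(Ser73) AlphaScreen read at room temperature, pH 7.6 Tris buffer. Compounds pre-incubated 15 min as titrations.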
On the technique in general: In Alpha technology, singlet oxygen from a donor bead excites a nearby acceptor bead.

Experiment [7] has as its target 3',5'-cyclic-AMP phosphodiesterase 4B (Homo sapiens) (UniProt Q07343). As to the kind of experiment: qHTS Assay for Inhibitors of PDE-IV (AID 607; active = well fitted activation curve with a large enough effect in the main read-out, with a control signal flat, not every such curve was filed as active; note: % of control where 0% means no effect). To be noted: HEK293 ACTOne CNG channel cells, membrane potential fluorescence; series mostly up to 22.9 µM. In a few lines:
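HEK293 ACTOne cells with CNG channel (1000/well), endogenous PDE4; membrane potential dye, compounds up to 22.9 uM final. Fluorescence Ex 535/Em 590; RO 20-1724 (100 uM final) as reference.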

The nature of experiment [8]: qHTS Assay for Lipid Storage Modulators (AID 1519; calls by dose curve). To be noted: Drosophila S3 cells, BODIPY lipid droplet/cell ratio, laser cytometry, cells loaded with oleic acid; for activity change, negative = inhibition: at 57.5 µM (top of the series). The method in brief:
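Cells seeded at 5,000 per well were treated with compounds over a concentration series and loaded with oleic acid (400 uM, as added). Lipid droplet fluorescence (488 nm excitation, 500-530 nm channel) was read by laser-scanning cytometry and normalized to 20 uM Triacsin C.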
In general terms: In qHTS, concentration-response curves come from the screen itself.

A short description of experiment [9]: Primary qHTS for small molecule stabilizers of the endoplasmic reticulum resident proteome: Secreted ER Calcium Modulated Protein (SERCaMP) assay (AID 1508630; active = well fitted inhibition curve with a large enough effect; note: % is set by controls: 0 for no effect and ±100 for the full control effect). To be noted: SH-SY5Y GLuc-SERCaMP (Gaussia luciferase released on ER calcium loss) secretion, thapsigargin, luminescence; series mostly up to 38.4 µM. In a few lines:
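GLuc-SERCaMP-expressing SH-SY5Y cells, pretreated 16 h with compound, are challenged with thapsigargin to empty ER calcium stores; after 4 h, coelenterazine is added directly to the medium and luminescence is imaged.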

The mark [10] stands for this setting: measured here: cell count channel max response.
Where [11] appears, read: measured here: lipid channel max response.

Structures are written as SMILES. Inconclusive results are not listed. Activity calls are given as the source filed them. Unless noted, calls come from the whole dose curve; as a rule, active = well fitted curve in either direction with a large enough effect (not every such curve was filed as active); inconclusive = small, poorly fitted or top-dose-only effect, or another doubt; inactive = flat fitted curve, though single readings scatter. Where only a bound is given, the exact number is not on record here.

Chain of Glucocorticoid receptor (Homo sapiens) (P04150 whole entry, looked up, the tested form may be a part): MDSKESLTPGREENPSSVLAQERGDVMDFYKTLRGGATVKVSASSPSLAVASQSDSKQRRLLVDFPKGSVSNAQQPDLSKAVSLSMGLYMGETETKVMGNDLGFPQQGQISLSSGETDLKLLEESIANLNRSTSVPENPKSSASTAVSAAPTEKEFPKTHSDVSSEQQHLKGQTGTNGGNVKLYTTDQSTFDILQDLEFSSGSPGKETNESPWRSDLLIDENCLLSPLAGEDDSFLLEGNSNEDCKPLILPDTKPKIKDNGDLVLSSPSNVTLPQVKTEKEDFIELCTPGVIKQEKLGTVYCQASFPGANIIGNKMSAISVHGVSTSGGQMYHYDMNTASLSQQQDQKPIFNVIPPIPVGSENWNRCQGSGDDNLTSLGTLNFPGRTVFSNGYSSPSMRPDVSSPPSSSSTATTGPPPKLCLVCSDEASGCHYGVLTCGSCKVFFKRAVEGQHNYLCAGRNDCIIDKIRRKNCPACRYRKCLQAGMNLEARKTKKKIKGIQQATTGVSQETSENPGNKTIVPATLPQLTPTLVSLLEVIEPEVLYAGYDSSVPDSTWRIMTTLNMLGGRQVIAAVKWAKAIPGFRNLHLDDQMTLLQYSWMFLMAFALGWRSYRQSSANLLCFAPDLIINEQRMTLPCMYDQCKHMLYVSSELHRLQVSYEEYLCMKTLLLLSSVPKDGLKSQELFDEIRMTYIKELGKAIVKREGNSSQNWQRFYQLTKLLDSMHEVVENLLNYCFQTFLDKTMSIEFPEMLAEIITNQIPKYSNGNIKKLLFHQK
Chain of Lysosomal acid glucosylceramidase (Homo sapiens) (P04062 whole entry, looked up): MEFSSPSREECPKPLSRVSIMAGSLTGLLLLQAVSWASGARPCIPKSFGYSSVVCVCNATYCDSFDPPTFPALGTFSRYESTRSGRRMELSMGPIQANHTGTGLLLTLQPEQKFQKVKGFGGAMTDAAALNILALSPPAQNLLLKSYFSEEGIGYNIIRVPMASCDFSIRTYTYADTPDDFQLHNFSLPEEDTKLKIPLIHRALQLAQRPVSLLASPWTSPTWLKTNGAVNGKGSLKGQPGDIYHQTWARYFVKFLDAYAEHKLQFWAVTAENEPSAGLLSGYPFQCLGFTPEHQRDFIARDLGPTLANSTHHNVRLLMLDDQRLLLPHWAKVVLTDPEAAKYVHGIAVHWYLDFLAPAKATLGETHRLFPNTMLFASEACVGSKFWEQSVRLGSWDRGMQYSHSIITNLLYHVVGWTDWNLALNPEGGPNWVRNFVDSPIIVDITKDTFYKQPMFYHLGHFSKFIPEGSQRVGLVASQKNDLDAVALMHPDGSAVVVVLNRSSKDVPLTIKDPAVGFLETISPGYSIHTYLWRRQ
Chain of 3',5'-cyclic-AMP phosphodiesterase 4B (Homo sapiens) (Q07343 whole entry, looked up): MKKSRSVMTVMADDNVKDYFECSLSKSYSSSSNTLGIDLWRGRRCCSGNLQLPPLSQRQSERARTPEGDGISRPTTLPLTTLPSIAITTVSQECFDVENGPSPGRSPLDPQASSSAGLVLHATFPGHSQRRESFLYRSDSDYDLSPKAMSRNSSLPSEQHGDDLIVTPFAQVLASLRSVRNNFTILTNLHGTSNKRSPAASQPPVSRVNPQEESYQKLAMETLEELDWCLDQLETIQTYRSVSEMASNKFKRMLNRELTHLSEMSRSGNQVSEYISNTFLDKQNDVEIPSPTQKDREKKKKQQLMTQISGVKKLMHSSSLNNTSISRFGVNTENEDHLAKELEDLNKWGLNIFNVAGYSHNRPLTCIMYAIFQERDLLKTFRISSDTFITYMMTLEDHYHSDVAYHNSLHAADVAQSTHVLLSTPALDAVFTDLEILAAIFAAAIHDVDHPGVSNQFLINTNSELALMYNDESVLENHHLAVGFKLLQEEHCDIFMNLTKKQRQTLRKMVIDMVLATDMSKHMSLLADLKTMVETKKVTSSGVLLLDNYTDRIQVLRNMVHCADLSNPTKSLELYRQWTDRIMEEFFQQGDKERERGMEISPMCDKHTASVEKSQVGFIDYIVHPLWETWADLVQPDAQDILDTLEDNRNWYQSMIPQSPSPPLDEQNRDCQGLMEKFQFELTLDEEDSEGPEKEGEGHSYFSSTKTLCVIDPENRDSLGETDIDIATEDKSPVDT

`O=C(Nc1ccccc1)N1CC[C@@]2(CCCN(C(=O)c3csnn3)C2)C1`: the Potency in [1] is > 11.4 µM (inactive); in experiment [5], > 46 µM (inactive). Further, the activity change, negative = inhibition in [2] was -13.6% (inactive); in experiment [3], 9.61% (inactive); in experiment [8], 6.56% (inactive). Also, the activity, negative = inhibition in experiment [4] is 0.432% (inactive). Besides, the Potency entry in experiment [6] and in experiment [7] was “inactive” each time. Also, the max response in experiment [8] (setting [10]) was -5.15%; in experiment [8] (setting [11]), 6.65%. Further, the outcome in experiment [9] was inactive.
For the compound `CC(C)NC(=O)N1CCC2(CC1)CCN(S(=O)(=O)c1ccccc1)CC2`, the results for the Potency in experiment [1] and in experiment [5] were > 11.4 µM (inactive) and > 46 µM (inactive), respectively. Besides, the activity change, negative = inhibition is -11.1% (inactive) in [2], 6.99% (inactive) in experiment [3] and 3.73% (inactive) in experiment [8]. For the same compound, the activity, negative = inhibition in [4] was -1.93% (inactive). For the same compound, the Potency result in [6] and in [7] was “inactive” in each case. The figures for the max response in experiment [8] (setting [10]) and in experiment [8] (setting [11]) were -0.645% and 4.57%, respectively. For the same compound, the result in experiment [9] was inactive.
In the case of `CC(C)CN1CC2(CCN(C(=O)c3cnccn3)CC2)C1`, the Potency in experiment [1] is > 11.4 µM (inactive); in experiment [5] it was > 46 µM (inactive). Moreover, the activity change, negative = inhibition in [2] is -4.93% (inactive); in [3], -25.4% (inactive); in experiment [8] it was 3.58% (inactive). Moreover, the activity, negative = inhibition in [4] is -6.85% (inactive). For the same compound, the Potency entry in experiment [6] and in experiment [7] was “inactive” throughout. For the same compound, the max response was determined as 13.2% in experiment [8] (setting [10]) and 20.3% in experiment [8] (setting [11]). Further, the outcome in [9] was inactive.
On to `CS(=O)(=O)N1CCC2(CC1)CN(c1ccccn1)C2`, for which the Potency in experiment [1] is > 11.4 µM (inactive); in experiment [5] it was > 46 µM (inactive). For the same compound, the activity change, negative = inhibition in experiment [2] is 2.96% (inactive); in [3], -0.983% (inactive); in [8], 2.99% (inactive). The activity, negative = inhibition in [4] was 5.22% (inactive). Also, the Potency entry in experiment [6] and in experiment [7] was “inactive” throughout. Besides, the max response in experiment [8] (setting [10]) amounted to 7.05%; in experiment [8] (setting [11]), 10.2%. In addition, the result in [9] was inactive.
For the compound `COC(=O)N1CCC[C@@]2(CCN(C(=O)NC(C)C)C2)C1`, the Potency is > 11.4 µM (inactive) in experiment [1] and > 46 µM (inactive) in experiment [5]. Moreover, the values for the activity change, negative = inhibition in experiment [2], in [3] and in experiment [8] were -4.17% (inactive), -22.1% (inactive) and 2.29% (inactive), respectively. Besides, in experiment [4], the activity, negative = inhibition is 8.06% (inactive). In addition, the Potency entry in experiment [6] and in experiment [7] was “inactive” each time. Besides, the max response in experiment [8] (setting [10]) was -6.98%; in [8] (setting [11]) it was -3.79%. Besides, in [9], the outcome was inactive.
As for `COc1ccc(NC(=O)N2CC3(CCN(C(=O)c4cc(C(F)(F)F)cc(C(F)(F)F)c4)CC3)C2)cc1`, the Potency was > 11.4 µM (inactive) in [1] and > 46 µM (inactive) in experiment [5]. For the same compound, the activity change, negative = inhibition in experiment [2] is -15.1% (inactive); in experiment [3] it was 16% (inactive); in experiment [8] it was 2.01% (inactive). Moreover, the activity, negative = inhibition in experiment [4] was -20.2% (inactive). For the same compound, the Potency result in [6] and in experiment [7] was “inactive” in each case. For the same compound, the max response in experiment [8] (setting [10]) was 12.2%; in [8] (setting [11]), 18.4%. The result in experiment [9] was inactive.
On to `COCC(=O)N1CCC2(CCCN(c3ccc(-c4ccccc4)cc3)C2)CC1`, for which the Potency in experiment [1] was > 11.4 µM (inactive); in [5], > 46 µM (inactive). Moreover, the activity change, negative = inhibition in experiment [2] is -7.31% (inactive); in experiment [3], 3.92% (inactive); in experiment [8], -5.34% (inactive). Besides, the activity, negative = inhibition in experiment [4] is -7.13% (inactive). Further, the Potency entry in [6] and in experiment [7] was “inactive” throughout. Also, the max response amounted to 18.5% in experiment [8] (setting [10]) and 14.9% in experiment [8] (setting [11]). In addition, the outcome in [9] was inactive.
Take `COC(=O)N1CCC2(CCN(C(=O)Nc3cccc(C#N)c3)CC2)CC1`: the figures for the Potency in [1] and in experiment [5] were > 11.4 µM (inactive) and > 46 µM (inactive), respectively. For the same compound, the activity change, negative = inhibition in experiment [2] is -20.7% (inactive); in experiment [3], 4.12% (inactive); in [8] it was -0.883% (inactive). For the same compound, the activity, negative = inhibition in experiment [4] is 7.14% (inactive). The Potency result in experiment [6] and in [7] was “inactive” each time. In addition, the max response was found to be 12.6% in experiment [8] (setting [10]) and 14% in experiment [8] (setting [11]). Further, the outcome in experiment [9] was inactive.
For `COCC(=O)N1CCC[C@@]2(CCN(Cc3cc(C(F)(F)F)cc(C(F)(F)F)c3)C2)C1`, the values for the Potency in experiment [1] and in [5] were > 11.4 µM (inactive) and > 46 µM (inactive), respectively. Also, the activity change, negative = inhibition is 3.75% (inactive) in experiment [2], 6.67% (inactive) in experiment [3] and 5.27% (inactive) in experiment [8]. The activity, negative = inhibition in [4] was 9.45% (inactive). The Potency result in [6] and in [7] was “inactive” in each case. Further, the results for the max response in experiment [8] (setting [10]) and in experiment [8] (setting [11]) were 7.6% and 16.2%, respectively. Further, in experiment [9], the result was inactive.
On to `COc1ccc(C(=O)N2CCC[C@@]3(CCN(Cc4ccncc4)C3)C2)cc1`, for which the results for the Potency in experiment [1] and in experiment [5] were > 11.4 µM (inactive) and > 46 µM (inactive), respectively. In addition, the activity change, negative = inhibition in experiment [2] was -9.73% (inactive); in [3], 4.96% (inactive); in experiment [8] it was 5.81% (inactive). In experiment [4], the activity, negative = inhibition was 2.52% (inactive). Besides, the Potency entry in experiment [6] and in experiment [7] was “inactive” each time. In addition, the max response in [8] (setting [10]) was 16.4%; in experiment [8] (setting [11]) it was 25.6%. Also, the result in [9] was inactive.
As for `COc1ccc(NC(=O)N2CC[C@@]3(CCCN(C(=O)c4ccco4)C3)C2)cc1`, the results for the Potency in experiment [1] and in [5] were > 11.4 µM (inactive) and > 46 µM (inactive), respectively. The activity change, negative = inhibition in experiment [2] is -13.2% (inactive); in experiment [3], -7.9% (inactive); in experiment [8] it was 2.86% (inactive). Besides, the activity, negative = inhibition in experiment [4] is 13.8% (inactive). Further, the Potency entry in experiment [6] and in [7] was “inactive” each time. Moreover, the figures for the max response in [8] (setting [10]) and in [8] (setting [11]) were 9.78% and 12.5%, respectively. In addition, in experiment [9], the outcome was inactive.
On to `COc1ccc(NC(=O)N2CC[C@@]3(CCCN(C(=O)c4ccncc4)C3)C2)cc1`, for which the Potency is > 11.4 µM (inactive) in experiment [1] and > 46 µM (inactive) in experiment [5]. The activity change, negative = inhibition in [2] was -25.1% (inactive); in experiment [3], 16.8% (inactive); in experiment [8], 2.47% (inactive). Further, in [4], the activity, negative = inhibition is 5.11% (inactive). Also, the Potency result in [6] and in experiment [7] was “inactive” throughout. Also, the max response turned out to be 0.213% in [8] (setting [10]) and 7.4% in experiment [8] (setting [11]). The result in [9] was inactive.
With `COCC(=O)N1CCC2(CC1)CN(c1ccncc1)C2`, the Potency in experiment [1] is > 11.4 µM (inactive); in [5] it was > 46 µM (inactive). In addition, the figures for the activity change, negative = inhibition in experiment [2], in experiment [3] and in [8] were -2.96% (inactive), 2.67% (inactive) and 2.59% (inactive), respectively. The activity, negative = inhibition in [4] is -1.5% (inactive). Besides, the Potency entry in experiment [6] and in [7] was “inactive” in each case. The max response was determined as 4.76% in experiment [8] (setting [10]) and 11.2% in experiment [8] (setting [11]). In addition, in experiment [9], the outcome was inactive.
